Hits are enriched below; roughly 6.2% of the tested compounds scored in any of these assays.
HT1080 IDH1KD tx: kills HT-1080 cells with IDH1 knockdown; actives 2% (n = 360,000); HT-1080 IDH1 knockdown viability, ATP luminescence, 48 h; Potency, µM (titrated, usually from 46.1 µM), without a hit: at the highest dose activity, negative = toxicity, usual class: cytotoxic;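 further: 0% = DMSO wells and -100% = cell-free medium wells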
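Cytotoxicity counter-line: IDH1KD HT-1080, 48 h, CellTiter-Glo. Curves classed by r2, magnitude and activity.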
ATXN viability: reduces viability in counter-screen for ATXN expression inhibitors; S2 cells (HEK-293 line with an ATXN2-luciferase reporter) viability, CellTiter-Fluor protease fluorescence, 24 h; Potency, µM (series often up to 56.7 µM), hits mostly cytotoxic; actives 0.49% (n = 400,000); AID 651635; further: nearly all actives have a fitted effect of over 40% in size
HT1080NT lethal: kills 2HG-producing HT-1080-NT fibrosarcoma cells | HT-1080-NT fibrosarcoma viability, CellTiter-Glo ATP luminescence, 48 h | actives 1.6% (n = 360,000) | Potency, µM (titrated, usually from 46.1 µM), for inactives: at the highest dose activity, negative = less viability, most hits filed as cytotoxic | AID 686970;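 further: NT is the 2HG producing partner of a matched IDH1 knockdown line; 0% = DMSO-treated cells and -100% = media-only wells without cells; nearly all actives have a fitted effect of over 55% in size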
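A 48-hour cytotoxicity screen used HT-1080-NT cells plated 2 hours before compound delivery. ATP-based CellTiter-Glo luminescence measured viability, normalized to DMSO and no-cell controls.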
KB-V1 cytotox: kills drug-selected multidrug resistant KB-V1 cells; KB-V1 MDR cells viability, CellTiter-Glo, 72 h; Potency, µM (doses to about 46.1 µM), hits mostly cytotoxic; actives 3.4% (n = 400,000); AID 1347076; further: on the % scale 0 is the no-effect control and ±100 the full control effect; nearly all actives have a fitted effect of over 60% in size
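KB-V1 MDR subline cells in DMEM (phenol-red free, 10% FBS) exposed to compounds in qHTS concentration series for 72 h at 37 degrees C. Viability read by CellTiter-Glo luminescence; concentration-effect curves fitted after normalization and correction.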
ATXN2 expr inh: ATXN2 expression inhibition; HEK-293 ATXN2-luciferase reporter, luminescence, 24 h; Potency, µM (series often up to 57 µM), without a hit: top-dose activity change, negative = inhibition, most hits filed as inhibitors; actives 0.72% (n = 360,000); further: on the % scale 0 is the no-effect control and ±100 the full control effect; nearly all actives have a fitted effect of over 55% in size
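qHTS (up to 57 uM final) was run with 24 h compound exposure of reporter cells at 37 °C. Each well was multiplexed: SteadyGlo luminescence measured ATXN2-luciferase expression after a fluorogenic Gly-Phe-AFC viability readout (25 uM final).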
KB-3-1 cytotox: kills parental KB-3-1 adenocarcinoma cells | AID 1347075 | Potency, µM (highest dose often 46.1 µM), usual class: cytotoxic | actives 1.4% (n = 400,000) | KB-3-1 viability, CellTiter-Glo ATP luminescence, 72 h; further: on the % scale 0 is the no-effect control and ±100 the full control effect; nearly all actives have a fitted effect of over 60% in size
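Parental KB-3-1 viability, qHTS format: 72 h compound exposure, 37 °C; CellTiter-Glo; media-only wells and DMSO plates as controls; concentration-effect fits on corrected data.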
An asterisk follows results filed as active; i = inactive; ? = inconclusive; nt = no result given; ! = repeats disagree; [ ] = another dose, or the depositor's remark. The call rests on the fitted dose curve; in most records, active means well fitted curve in the direction sought with a large enough effect; inconclusive means small, poorly fitted or top-dose-only effect, or another doubt; inactive means no such curve, though single readings can be large; an effect the other way counts as inactive or inconclusive. Potency means the concentration at half of the fitted maximal effect.

SMILES	HT1080 IDH1KD tx	ATXN viability	HT1080NT lethal	KB-V1 cytotox	ATXN2 expr inh	KB-3-1 cytotox
COc1ncnc2c1ncn2CCCNCC(c1ccccc1)c1ccccc1	-8%	i	-15%	i	-16%	i
Cc1cccc(OCCSc2nc3ccccc3n2CC(=O)N2CCOCC2)c1C	nt	?	nt	i	-4%	i
O=C(N/N=C/c1c[nH]c2ccccc12)c1cc(-c2ccc(-c3ccccc3)cc2)n[nH]1	13µM*	nt	?	16µM*	?	?
CC1(C)CC(=O)c2cc(C(=O)NCCc3ccccc3)c(=O)[nH]c2C1	nt	nt	nt	i	nt	?
Cc1ccc(-n2c(SCc3nc(-c4ccccc4C)no3)nnc2-c2ccncc2)cc1C	nt	?	nt	i	?	i
CCOc1ccc(NC(=O)C2CCCCN2S(=O)(=O)c2ccccc2)cc1 (centres undefined)	-14%	i	2%	?	46%	?
COc1cccc(NC(=O)CSc2nc3c(sc4ccccc43)c(=O)n2CCCN2CCCC2)c1	-9%	22µM*	-12%	i	nt	i
CSc1nc2c([nH]1)c(=S)n(C)c(=O)n2C	-3%	i	2%	i	-14%	i
CCOC(=O)c1cccc(NC(=O)NCc2cccn2Cc2ccccc2)c1	nt	i	nt	i	10%	i
CC(C)N(CCNCC(O)COc1ccc(C(C)(C)c2ccccc2)cc1)C(C)C (centres undefined)	?	i	29µM*	i	?	i
CN(CC(=O)Nc1ccc(S(=O)(=O)N2CCCC2)cc1)Cc1c(F)cccc1Cl	1%	i	-9%	7.3µM*	?	?
CCN(CC)S(=O)(=O)c1cccc(-c2nnc(SC(C)C(=O)NCCC3=CCCCC3)o2)c1 (centres undefined)	-10%	i	-1%	10µM*	-17%	?
CCOc1ccccc1C1Nc2ccccc2-c2nnc(SCc3ccccc3)nc2O1 (centres undefined)	nt	i	nt	i	7%	i
CCS(=O)c1scc(-c2ccc(Cl)cc2)c1C#N (centres undefined)	0%	i	-4%	21µM*	nt	?
COC(=O)C(=Cc1ccc(OCc2ccc([N+](=O)[O-])cc2)c(OC)c1)C(=O)OC	?	?	?	?	?	i
Cc1cccc(NC(=O)c2nc[nH]c2C(=O)N[C@@H](C)c2ccccc2)c1	15µM*	nt	?	i	?	i
CCCCn1cc(S(=O)(=O)c2cc(C)ccc2C)c(=O)c2cc(F)c(F)cc21	nt	i	nt	i	1%	i
COc1ccc(C2SCC(=O)N2CCc2ccc(OC)c(OC)c2)cc1 (centres undefined)	18µM*	i	?	?	?	?
O=C(Oc1cccc2cccnc12)c1ccc(N2C(=O)C3C4CCC(C4)C3C2=O)cc1 (centres undefined)	13µM*	i	16µM*	i	-23%	i
CCOc1cc(/C=N/NC(=O)c2nn(C)cc2Br)ccc1OCc1ccccc1	10%	i	-1%	16µM*	-6%	i
COc1cc(/C=C/C(=O)N2CCCN(C(=O)/C=C/c3cc(OC)c(OC)c(OC)c3)CC2)cc(OC)c1OC	-1%	i	9%	i	nt	?
COc1ccc(CNC(=O)C2CCN(c3nc4ccccc4[nH]3)CC2)cc1OC	nt	nt	nt	i	nt	i
CCCn1c(SCC(=O)N2CCCCC2)nc2c1c(=O)n(C)c(=O)n2C	1%	i	0%	i	9%	i
CC(=O)c1ccc(S(=O)(=O)N2CCN(CC(=O)Nc3ccccc3C(=O)NC3CC3)CC2)cc1	0%	i	-8%	i	-5%	?
COc1cccc(F)c1C(C[N+](=O)[O-])c1c(N)n(C)c(=O)n(C)c1=O (centres undefined)	5.8µM*	20µM*	10µM*	?	nt	?
SMILES	HT1080 IDH1KD tx	ATXN viability	HT1080NT lethal	KB-V1 cytotox	ATXN2 expr inh	KB-3-1 cytotox
CC1(C(=O)NCc2cccs2)Cc2c(-c3ccc(C(N)=O)cc3)ccnc2O1 (centres undefined)	15µM*	i	?	i	0%	15µM*
CCN(CC)CCOC(=O)c1ccc(NC(=O)c2cn(-c3ccccc3)nc2-c2cccs2)cc1	?	i	21µM*	i	1%[11.3 µM]	i
COc1cc(OC)nc(-n2ncc(Br)c(Br)c2=O)n1	1.6µM*	nt	1.6µM*	?	?	6.5µM*
CC(NC(=O)CN(c1cccc(C(F)(F)F)c1)S(=O)(=O)c1ccc(Cl)c([N+](=O)[O-])c1)c1ccccc1 (centres undefined)	18µM*	?	23µM*	?	?	?
O=C(c1ccco1)N1CCN(C(=O)c2cc(-c3ccccc3)nc3ccccc23)CC1	-16%	i	-22%	i	11%	i
O=C1NC(Cc2ccccc2)c2nc3cc(F)ccc3c(=O)n2-c2cc3ccccc3cc21 (centres undefined)	16µM*	?	?	?	-22%	?
COc1ccc(-c2nn(-c3ccccc3)cc2C(=O)NCC(c2cccs2)N2CCOCC2)cc1 (centres undefined)	-24%	i	-18%	?	1%	i
COc1ccc(N2CCN(C(=O)CSc3nnc(-c4cc5ccccc5cc4O)n3C)CC2)cc1	?	i	?	2.3µM*	-16%	18µM*
CNC(CC(=O)c1ccc([N+](=O)[O-])cc1)C(Cl)(Cl)Cl (centres undefined)	?	28µM*	?	i	25µM*	?
CCOC(=O)C(=Cc1ccc(-n2ccnc2)cc1)C(=O)OCC	5.8µM*	nt	10µM*	?	?	21µM*
CCOc1ccc(-c2cc3nc(C4CCN(C(=O)OC(C)(C)C)CC4)c(C(=O)Nc4ccc(C)cc4C)cn3n2)cc1	nt	?	nt	i	11%	i
CC(=O)N(c1ccccc1)C1CCCC1	0%	i	1%	i	-6%	i
O=C1C(=Cc2ccccc2Cl)CCc2ccccc21	?	i	?	?	4%	21µM*
NNC(=O)c1cc2ccccc2[nH]1	2.1µM*	?	?	i	-7%	?
Cc1cc(O)c2c(O)c3c(O)cccc3cc2c1	nt	i	nt	nt	-2%	nt
c1ccc(CNc2ncnc3nc(N4CCOCC4)[nH]c23)cc1	nt	nt	nt	i	nt	?
COc1ccc(C(C(=O)NC2CCCCC2)N(C(=O)Cc2c[nH]c3ccccc23)c2ccccc2C)cc1OC (centres undefined)	-21%	?	-18%	?	-17%	i
O=C(NCC1CCC2(CCN(Cc3cccc4ncccc34)CC2)O1)c1ccccc1 (centres undefined)	nt	i	nt	nt	nt	nt
O=C(c1cccc(N2C(=O)C3C4C=CC(C4)C3C2=O)c1)N1CCN(c2ccc(F)cc2)CC1 (centres undefined)	4%	i	0%	i	1%	i
CC(=O)c1cc(-c2ccc(F)cc2)n(CCC(=O)NC2CCCCC2)c1C	nt	nt	nt	i	nt	i

Source: PubChem BioAssay (National Center for Advancing Translational Sciences (NCATS))
